The entries come from a sample that favours hits as a whole.
Dicer processing: inhibitors of Dicer pre-microRNA processing, primary screen, biochemical, cat-ELCCA, chemiluminescence | Endoribonuclease Dicer (Homo sapiens), Q9UPY3 | cat-ELCCA pre-miR-21 Dicer processing; stronger effect = higher value | z-score at 25 µM | hit rate 6% among 47,000 | AID 1347074, 2019; in the data active means z-score above about 3, passing the limit was not always enough;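 further: plate controls were vehicle for no effect and no enzyme for full effect; higher signal means more uncleaved substrate so more Dicer inhibition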
Target sequence (Q9UPY3 whole entry, looked up): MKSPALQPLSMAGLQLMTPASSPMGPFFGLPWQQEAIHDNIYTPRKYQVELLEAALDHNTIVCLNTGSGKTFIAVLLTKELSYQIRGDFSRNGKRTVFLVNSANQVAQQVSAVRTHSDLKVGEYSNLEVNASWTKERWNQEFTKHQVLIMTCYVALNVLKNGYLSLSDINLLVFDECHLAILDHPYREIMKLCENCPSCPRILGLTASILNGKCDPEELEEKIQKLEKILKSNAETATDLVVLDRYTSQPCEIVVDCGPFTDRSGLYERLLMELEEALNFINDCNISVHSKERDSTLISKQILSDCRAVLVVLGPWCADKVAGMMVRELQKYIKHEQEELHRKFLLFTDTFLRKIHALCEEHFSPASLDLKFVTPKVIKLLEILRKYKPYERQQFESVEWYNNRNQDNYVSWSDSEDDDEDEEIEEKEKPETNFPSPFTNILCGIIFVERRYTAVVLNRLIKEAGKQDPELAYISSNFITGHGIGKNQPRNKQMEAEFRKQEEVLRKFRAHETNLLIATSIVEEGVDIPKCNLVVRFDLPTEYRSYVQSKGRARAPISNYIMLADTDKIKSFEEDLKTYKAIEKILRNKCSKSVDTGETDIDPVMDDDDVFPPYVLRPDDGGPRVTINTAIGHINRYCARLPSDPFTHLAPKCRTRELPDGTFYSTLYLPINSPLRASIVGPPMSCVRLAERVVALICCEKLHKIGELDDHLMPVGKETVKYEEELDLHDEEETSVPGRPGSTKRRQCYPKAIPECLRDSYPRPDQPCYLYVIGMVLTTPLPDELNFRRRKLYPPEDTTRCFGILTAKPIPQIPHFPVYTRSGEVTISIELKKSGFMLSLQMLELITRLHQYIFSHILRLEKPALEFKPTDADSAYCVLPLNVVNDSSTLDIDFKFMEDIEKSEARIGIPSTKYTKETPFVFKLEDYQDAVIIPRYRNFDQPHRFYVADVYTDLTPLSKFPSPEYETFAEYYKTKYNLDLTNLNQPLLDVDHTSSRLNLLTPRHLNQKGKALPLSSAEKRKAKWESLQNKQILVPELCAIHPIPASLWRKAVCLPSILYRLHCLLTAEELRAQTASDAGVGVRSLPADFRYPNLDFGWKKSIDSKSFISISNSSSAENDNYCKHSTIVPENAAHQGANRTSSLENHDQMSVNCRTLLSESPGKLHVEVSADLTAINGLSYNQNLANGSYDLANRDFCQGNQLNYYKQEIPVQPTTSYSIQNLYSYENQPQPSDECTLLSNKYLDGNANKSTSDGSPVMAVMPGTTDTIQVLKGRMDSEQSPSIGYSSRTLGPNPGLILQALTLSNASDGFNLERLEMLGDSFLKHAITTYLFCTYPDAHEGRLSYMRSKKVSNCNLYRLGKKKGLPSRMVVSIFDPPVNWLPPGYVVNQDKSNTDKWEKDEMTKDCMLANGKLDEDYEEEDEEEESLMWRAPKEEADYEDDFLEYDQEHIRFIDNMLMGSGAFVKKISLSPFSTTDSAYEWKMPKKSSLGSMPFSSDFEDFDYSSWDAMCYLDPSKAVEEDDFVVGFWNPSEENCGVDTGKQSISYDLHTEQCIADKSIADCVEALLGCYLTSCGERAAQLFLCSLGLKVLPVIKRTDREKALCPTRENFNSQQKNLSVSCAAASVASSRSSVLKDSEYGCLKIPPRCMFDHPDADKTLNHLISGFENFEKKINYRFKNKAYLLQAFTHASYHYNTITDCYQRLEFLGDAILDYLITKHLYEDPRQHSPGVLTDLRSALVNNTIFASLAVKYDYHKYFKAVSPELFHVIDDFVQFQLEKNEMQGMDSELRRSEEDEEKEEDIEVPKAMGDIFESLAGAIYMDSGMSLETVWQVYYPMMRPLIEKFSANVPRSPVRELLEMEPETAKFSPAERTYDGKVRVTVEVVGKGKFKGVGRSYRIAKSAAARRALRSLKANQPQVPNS
An asterisk follows results filed as active.

SMILES | Dicer processing
S=c1[nH]nc2nc3c4ccccc4c4ccccc4c3nn12 | 4.9*
COC(=O)C1Cc2c([nH]c3ccccc23)C(c2ccccc2)N1 (centres undefined) | 0.69
CCOC(=O)c1c(NC(=O)CC)sc2c1CC(C)(C)OC2 | 1
C=CCN1C(C(=O)c2ccccc2)=C(OC(C)=O)c2ccccc2S1(=O)=O | -0.22
CC1(C)OC(=O)C(=Cc2ccc(-c3cc(C(F)(F)F)ccc3Cl)o2)C(=O)O1 | -1.1
CC1CCC2C(=O)N(c3ccc(C(=O)OC(C)C(=O)c4ccccc4)cc3)C(=O)C2C1 (centres undefined) | 3.1*
COc1ccc(C(C)=O)cc1CSCC(=O)Nc1ccc(Cl)cc1 | 0.3
COc1ccc(OC)c(CN2CCN(S(=O)(=O)c3ccc4ccccc4c3)CC2)c1 | 1.9
O=C(CC1(O)C(=O)Nc2ccc(Br)cc21)c1ccccn1 (centres undefined) | -1
O=C(COc1ccc2c(=O)c(Oc3ccccc3Cl)coc2c1)NC1CCCCC1 | 0.26
CCc1ccc(CNc2nc3ccccc3n2C)cc1 | 3.4*
N#C/C(C(N)=O)=C1/SC=C(c2ccc(Br)cc2)N1Cc1ccccc1 | -0.03
CS(=O)(=O)N1N=C(c2ccccc2O)CC1c1cn(-c2ccccc2)nc1-c1ccccc1 (centres undefined) | -0.47
CCC1=C(C(=O)OC)C(c2ccc(Br)cc2)n2ncnc2N1 (centres undefined) | -0.67
CCCn1c(SCCO)nc2ccccc21 | 0.15
O=C(CC1(O)C(=O)N(Cc2ccc(Cl)cc2)c2ccccc21)c1cccs1 (centres undefined) | 0.52
O=C1CSCN1Cc1cc(Cl)cc(Cl)c1 | 0.58
O=C(O)CNc1n[nH]c(=O)[nH]c1=O | -0.93
COc1ccc(OC)c(NC(=O)CCC(=O)O)c1 | 5*
Cc1ccc(/C=C/c2nn3c(-c4ccco4)nnc3s2)cc1C | 2.2
Cc1ccc(-c2cc3nc(C)c(-c4ccccc4)c(N)n3n2)cc1 | 0.66
CCCc1cnc(N2CCN(c3ncnc4scc(-c5ccccc5)c34)CC2)nc1 | -1.7
Cc1ccc2c(c1)c1c(n2CC(O)CNCc2ccco2)CCCC1 (centres undefined) | 5*
C[C@H](NS(=O)(=O)c1ccc(F)cc1)C(=O)O | 5.3*
Cn1c(=O)c2c(ncn2CC(=O)N2CCOCC2)n(C)c1=O | 1.4
SMILES | Dicer processing
O=C(Nc1cnc2sccn2c1=O)c1ccc(F)cc1 | -0.13
CCOC(=O)C1CCN(C(=O)Nc2ccc(F)cc2F)CC1 | -0.78
COc1ccc(Cl)cc1NC(=O)Nc1sccc1-c1nc2ccccc2s1 | 5.1*
O=C1c2oc3ccccc3c(=O)c2C(c2ccc(O)cc2)N1Cc1ccccc1Cl (centres undefined) | 1
CCCCSC1=C(C#N)C(=O)NC(c2ccc(O)c(OC)c2)S1 (centres undefined) | 3.1*
CCOC(=O)CNC(=O)c1ccccc1 | 2.8
CSc1scc(NC(=O)Nc2cccc(Cl)c2)c1S(=O)(=O)C(C)C | -0.57
O=c1[nH]nc(Sc2ncccc2C(F)(F)F)n1C1CCCCC1 | 0.42
CCN(CC)CCn1c(NCc2cc(OC)ccc2OC)nc2ccccc21 | 2.5
Cc1csc(NC(=O)Nc2ccc(Cl)cc2Cl)c1 | 0.62
Cc1ccc(-c2nnc(SCC(=O)OC(C)C)o2)cc1 | 2
CCOc1cc(C2C(C(=O)OCCSCC)=C(C)NC3=C2C(=O)CC(C)(C)C3)ccc1O (centres undefined) | 1.2
O=C(Cn1c(-c2cncs2)nc2ccccc21)Nc1ccccc1Cl | 0.04
CCOC(=O)N/N=C(\C)c1ccc(/C(C)=N/NC(=O)OCC)cc1 | 0.81
OC1=CONN1c1cccc2ncccc12 | 3.2*
CNc1ncnc(Oc2ccc(Cl)cc2)c1[N+](=O)[O-] | -0.48
COc1cccc(OC)c1COC(=O)Nc1c(-c2ccccc2Cl)noc1C | -1.5
CC1(C(=O)O)Cc2ccccc2C(=O)O1 (centres undefined) | 3.9*
CCOC(=O)C1=C(C)Nc2nnnn2C1c1ccc(OC)c(OC)c1 (centres undefined) | 1.6
CC(=N)c1c(O)c2ccccc2n(C)c1=O | 0.9
CC(=O)N1CCC(=O)N(Cc2ccccc2)c2ccccc21 | -0.85
CC(C)(C)C(=O)c1cn(CC(=O)N2CCCc3ccccc32)c2ccccc12 | 1
CSc1nnc(C)n1-c1ccc(OCc2ccccc2)cc1 | -0.46
O=c1c(-c2nc3ccccc3s2)coc2c(CN3CCCCC3)c(O)ccc12 | 0.4
Cc1c(C(=O)Cc2c(O)c3ccccc3oc2=O)sc2nc(C(F)(F)F)nn12 | 3
SMILES | Dicer processing
CC(C)C1Oc2ccccc2C2CC(c3ccccc3O)=NN21 (centres undefined) | 5.6*
COC(=O)C1=C(C)NC2=C(C(=O)CCC2)C1c1ccccn1 (centres undefined) | 3.3*
CC1(C)CC(NC(=O)CC(=O)NC2CC(C)(C)NC(C)(C)C2)CC(C)(C)N1 | -0.46
Cc1ccc(NS(C)(=O)=O)cc1[N+](=O)[O-] | 0.26
COc1ccccc1OCCSc1nc(C)cc(=O)[nH]1 | 22
Cc1ccc2c(C)nc(Nc3nc(C)cc(C)n3)nc2c1 | 0.47
CCOCCNS(=O)(=O)c1cccc2c(N)cccc12 | -2.7
Cc1cccc(NC(=O)C(F)(F)F)c1C(=O)O | -0.22
C=CCOC(=O)C1=C(C)NC2=C(C(=O)CCC2)C1c1ccc(OC)c(OC)c1 (centres undefined) | -1
CC(O)CNc1nc2c([nH]1)c(=O)n(C)c(=O)n2C (centres undefined) | -0.15
Cn1c(Cn2c3ccccc3c3ccccc32)nnc1SCC(=O)O | 2.6
COc1ccc(-c2nc3c4c5c(sc4ncn3n2)CCCCC5)cc1OC | 1.1
Nc1cccc(/C=C/c2nc3ccc(N)cc3[nH]2)c1 | 3.7*
Cc1ccc(-c2nnc3c4ccccc4c(C)nn23)cc1S(=O)(=O)N1CCCCC1 | 1.4
CCOC(=O)C(C)Oc1ccc2c(C)cc(=O)oc2c1 (centres undefined) | 1.3
O=S(=O)([O-])CCC[n+]1c(/C=C/c2ccccc2)sc2ccccc21 | -0.05
Cc1nn(C)c(Oc2ccc(C(C)(C)C)cc2)c1[N+](=O)[O-] | -1.4
Cn1c(NCCCO)nc2c(c1=O)C1(CCCCC1)Cc1ccccc1-2 | 0.39
CCOC(=O)c1cc(C)nc(N2CCCCC2)c1C#N | 0.2
CCOc1cc(C2Nc3ccccc3NC3=C2C(=O)CC(c2ccccc2)C3)ccc1O (centres undefined) | 3
Cc1cc(C)c2c(n1)sc1c(SCc3ccccc3Cl)ncnc12 | 0.09
Cc1cc(Oc2ccccc2F)nc(N)n1 | 0.15
Cc1[nH]c2ccccc2c1C(=O)CSc1nnc(-c2ccco2)n1-c1ccccc1 | 4.7*
COC(=O)c1ccc(-c2nc(-c3cc(C)nc4ccccc34)no2)cc1 | 0.7
Nc1nc(Nc2ccc(Cl)cc2)n[nH]1 | 5.4*
C=CCN1C(=O)C2(/C(=C(/O)c3ccc(Cl)cc3)C(=O)C(=O)N2CC2CCCO2)c2ccccc21 (centres undefined) | 0.42
Cn1ccnc1SCC(=O)Nc1nc2c(s1)C(=O)CC(C)(C)C2 | 1.5
CCCc1nnc(NC(=O)C(CC)Sc2nnc3c4ccccc4n(C)c3n2)s1 (centres undefined) | 3.1*
CCOC(=O)C/C(=N/Nc1ccccc1)C(F)(F)F | -0.73

Compound activity: PubChem BioAssay, Center for Chemical Genomics, University of Michigan
